# Assay results from PubChem BioAssay (NCATS).
# Results filed as inconclusive are left out. The source made the active and inactive calls. The call rests on the fitted dose curve; in most records, active means well fitted cell-killing curve with a large enough effect; inconclusive means small, poorly fitted or top-dose-only effect, or effect the other way; inactive means no such curve, though single readings can be large or run the other way.
# Test: Quantitative High-Throughput drug screen in 47 multiple myeloma cell lines against the NCATS MIPE library collection: XG1_PLB cell viability assay (AID 1919866); further: nearly all actives have a fitted effect of over 35% in size
# Details: CellTiter-Glo ATP, 48 h; series mostly up to 45.8 µM
# Source text: PI: Beverly A. Mock Ph.D.
# Laboratory of Cancer Biology and Genetics,
# Center for Cancer Research, National Cancer Institute,
# National Institute of Health, Bethesda, Maryland
# Drug resistance and disease progression are common in multiple myeloma (MM) patients, underscoring the need for new therapeutic combinations. […] We hypothesized that effective combinations would reduce MYC expression and enhance p16 activity. […] These preclinical data identify potentially useful drug combinations for evaluation in drug-resistant MM and reveal potential mechanisms of combined drug sensitivity.
# Described herein is the primary MIPE qHTS used to cherrypick compounds. Validated compounds were then further tested for potential synergistic activiy.
# [1] Peat TJ, Gaikwad SM, Dubois W, Gyabaah-Kessie N, Zhang S, Gorjifard S, Phyo Z, Andres M, Hughitt VK, Simpson RM, Miller MA, Girvin AT, Taylor A, Williams D, D'Antonio N, Zhang Y, Rajagopalan A, Flietner E, Wilson K, Zhang X, Shinn P, Klumpp-Thomas C, McKnight C, Itkin Z, Chen L, Kazandijian D, Zhang J, Michalowski AM, Simmons JK, Keats J, Thomas CJ, Mock BA. Drug combinations identified by high-throughput screening promote cell cycle transition and upregulate Smad pathways in myeloma. Cancer Lett. 2023 Aug 1;568:216284. doi: 10.1016/j.canlet.2023.216284. Epub 2023 Jun 24. PMID: 37356470; PMCID: PMC10408729.
# SEQUENCE No. (e.g., 1, 2, 3, etc.); […] (e.g., Cells, Incubation, Reagent, etc.); VALUE and DESCRIPTION.
# 1; Cells; 5 uL; white, solid bottom 1536-well Greiner assay plate.
# 2; Compounds; 23 nL; Kalypsis pin tool (Wako USA) equipped with a 1536-well pin head to transfer to the assay plates.
# 3; Incubation; 48 hours; 37C incubation.
# 4; Reagent;5uL; CellTiter Glo (Promega).
# 5; Detector; 425V; Luminescence; Viewlux PerkinElmer.
# NOTES (numbers refer to Sequence numbers above)
# 1. The cell-based screening methods employed in this study were like those previously published. Briefly, the corresponding myeloma cell lines were screened in 1,536-well plates with 500 cells, 5-uL per well for inhibition of cell viability (assessed by measuring ATP levels with CellTiterGlo).
# 2. NCATS MIPE 4.0 library of approved and investigational drugs were added using the Kalypsis pin tool. Wells treated with DMSO only for 100% viability and media only for 0% viability were used as controls.
# 3. The assay plates were covered and incubated for 48 hours in a 37C, 5% CO2 incubator with controlled humidity.
# 4. After 48 hours, CellTilter-GloTM luminescent substrate mix (Promega) reagent was added to the assay plate and plates we incubated for 5 min at room temperature.
# 5. Signal was measured as median relative luminescence units on a ViewLux (PerkinElmer) multiplate reader.
# [1] Heske CM, Davis MI, Baumgart JT, Wilson K, Gormally MV, Chen L, Zhang X, Ceribelli M, Duveau DY, Guha R, Ferrer M, Arnaldez FI, Ji J, Tran HL, Zhang Y, Mendoza A, Helman LJ, Thomas CJ. Matrix Screen Identifies Synergistic Combination of PARP Inhibitors and Nicotinamide Phosphoribosyltransferase (NAMPT) Inhibitors in Ewing Sarcoma. Clin Cancer Res. 2017 Dec 1;23(23):7301-7311. doi: 10.1158/1078-0432.CCR-17-1121. Epub 2017 Sep 12. PMID: 28899971; PMCID: PMC6636827.
# Potency means the concentration at half of the fitted maximal effect.
row,SMILES,Potency
1,CNC(=O)c1ccc(N2C(=S)N(c3ccc(C#N)c(C(F)(F)F)c3)C(=O)C23CCC3)cc1F,1.32 µM (active)
2,O=C(O)C(=O)c1cn(Cc2ccccc2)c2ccc(-c3ccc(OC(F)(F)F)cc3)cc12,9.35 µM (active)
3,COC[C@@H](NC(C)=O)C(=O)NCc1ccccc1,inactive
4,Cc1sc2c(c1C)C(c1ccc(Cl)cc1)=N[C@@H](CC(=O)OC(C)(C)C)c1nnc(C)n1-2,0.187 µM (active)
5,CN(C)CCN(C)CCc1ccc(Cl)c(Cl)c1,inactive
6,CNCC(O)c1ccc(O)cc1 (centres undefined),inactive
7,C[C@@H]1O[C@@H](O[C@H]2C[C@@H](O)[C@]3(CO)[C@H]4[C@H](O)C[C@]5(C)[C@@H](C6=CC(=O)OC6)CC[C@]5(O)[C@@H]4CC[C@]3(O)C2)[C@H](O)[C@H](O)[C@H]1O,0.0074 µM (active)
8,Cn1cc(C2=C(c3cn(C4CCN(Cc5ccccn5)CC4)c4ccccc34)C(=O)NC2=O)c2ccccc21,5.26 µM (active)
9,CC1=C2C[C@@H]3[C@@H](CC=C4C[C@@H](O)CC[C@@]43C)[C@@H]2CC[C@]12O[C@H]1C[C@H](C)CN[C@H]1[C@H]2C,inactive
10,CC(O)(CS(=O)(=O)c1ccc(F)cc1)C(=O)Nc1ccc(C#N)c(C(F)(F)F)c1 (centres undefined),0.166 µM (active)
11,C[C@@H]1[C@@H](CC(C[C@H]2O[C@@H]3O[C@]4(C)CC[C@@H]5[C@H](C)CC[C@@H]([C@H]2C)[C@@]35OO4)C[S+](=O)([O-])c2ccc(COC(=O)N(C)C)cc2)O[C@@H]2O[C@]3(C)CC[C@H]4[C@H](C)CC[C@@H]1[C@@]24OO3 (some centres undefined),0.296 µM (active)
12,O=C1CC[C@@]2(O)[C@H]3Cc4ccc(O)c5c4[C@@]2(CCN3CC2CC2)[C@H]1O5,inactive
13,C=C(C)[C@H]1Cc2c(ccc3c2O[C@@H]2COc4cc(OC)c(OC)cc4[C@@H]2C3=O)O1,0.264 µM (active)
14,Fc1ccc(C(OCCN2CCN(CCCc3ccccc3)CC2)c2ccc(F)cc2)cc1,7.43 µM (active)
15,COc1ccc2c(c1OC)CN1CCc3cc4c(cc3C1C2)OCO4 (centres undefined),14.8 µM (active)
16,CN(C)CCc1ccc(O)cc1,inactive
17,CN1CCN(C(=O)O[C@H]2c3nccnc3C(=O)N2c2ccc(Cl)cn2)CC1,inactive
18,COC[C@H]1OC(=O)c2coc3c2[C@@]1(C)C1=C(C3=O)C2CCC(=O)[C@@]2(C)C[C@H]1OC(C)=O (some centres undefined),1.48 µM (active)
19,C#CCN(C)[C@H](C)Cc1ccccc1,inactive
20,COc1ccc(C(=O)c2c(C)n(CCN3CCOCC3)c3ccccc23)cc1,inactive
21,CN(C)[C@@H]1C(=O)C(C(N)=O)=C(O)[C@@]2(O)C(=O)C3=C(O)c4c(O)cccc4[C@@](C)(O)[C@H]3C[C@@H]12,inactive
22,Cn1c(CCCC(=O)O)nc2cc(N(CCCl)CCCl)ccc21,14.8 µM (active)
23,CCCC(C)(COC(N)=O)COC(=O)NC(C)C (centres undefined),inactive
24,N[C@@H](Cc1ccc(N(CCCl)CCCl)cc1)C(=O)O,7.43 µM (active)
